According to PubChem BioAssay AID1159580 (chemical genetic matrix, 2015):
The campaign covered roughly 5,500 compounds. About 2,000 (36%) were called active. Inconclusive results (about 18%) are left out. Cut-off read from the data, not from the text of the source: active = normalized growth mostly below about 0.91 (no sharp cut-off); inconclusive = no clear call, values can overlap the other calls; inactive = mostly above about 0.92. The list shows a part of the results.

Test: chemical genetic growth profiling, strain panel (AID 1159580);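 note: tested at 20 µM; growth read once vehicle control cultures reached saturation at 30 °C; 1 = growth at the plate median or of vehicle wells; lower values mean less growth of the strain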
Conditions: S. cerevisiae deletion strains, growth OD

Measured: normalized growth

NNC(=O)COc1ccc(C2SCCS2)cc1
active: locus YDL101C, strain DUN1, active compounds read low 0.337 | locus YDL214C, strain PRR2, active compounds read low 0.16 | locus YDR477W, strain SNF1, active compounds read low 0.197 | locus YER123W, strain YCK3, active compounds read low 0.148 | locus YER133W, strain GLC7, active compounds read low 0.4 | locus YFR019W, strain FAB1, active compounds read low 0.144 | locus YGR040W, strain KSS1, active compounds read low 0.233 | locus YGR052W, strain FMP48, active compounds read low 0.152 | locus YGR092W, strain DBF2, active compounds read low 0.13 | locus YHR030C, strain SLT2, active compounds read low 0.104 | locus YHR079C, strain IRE1, active compounds read low 0.127 | locus YHR082C, strain KSP1, active compounds read low 0.188 | locus YHR205W, strain SCH9, active compounds read low 0.162 | locus YJL095W, strain BCK1, active compounds read low 0.128 | locus YJL157C, strain FAR1, active compounds read low 0.163 | locus YJR066W, strain TOR1 (second series), active compounds read low 0.156 | locus YJR066W, strain TOR1, active compounds read low 0.159 | locus YKL048C, strain ELM1, active compounds read low 0.215 | locus YKL067W, strain YNK1, active compounds read low 0.141 | locus YKL101W, strain HSL1, active compounds read low 0.153 | locus YKL203C, strain TOR2, active compounds read low 0.209 | locus YLR113W, strain HOG1, active compounds read low 0.171 | locus YLR133W, strain CKI1, active compounds read low 0.194 | locus YLR403W, strain SFP1, active compounds read low 0.152 | locus YML070W, strain DAK1, active compounds read low 0.145 | locus YMR205C, strain PFK2 (second series), active compounds read low 0.151 | locus YMR277W, strain FCP1, active compounds read low 0.85 | locus YNL020C, strain ARK1, active compounds read low 0.195 | locus YNL183C, strain NPR1, active compounds read low 0.187 | locus YNL207W, strain RIO2, active compounds read low 0.829 | locus YNL307C, strain MCK1 (second series), active compounds read low 0.157 | locus YOL136C, strain PFK27, active compounds read low 0.159 | locus YOR061W, strain CKA2, active compounds read low 0.115 | locus YOR119C, strain RIO1, active compounds read low 0.183 | locus YOR231W, strain MKK1, active compounds read low 0.159 | locus YPL031C, strain PHO85, active compounds read low 0.201 | locus YPL153C, strain RAD53, active compounds read low 0.181 | locus YPL204W, strain HRR25, active compounds read low 0.234 | locus YPL256C, strain CLN2, active compounds read low 0.173 | locus YPR106W, strain ISR1, active compounds read low 0.575 | locus YPR111W, strain DBF20, active compounds read low 0.608 | strain NNK1, active compounds read low 0.24
inactive: locus YBL105C, strain PKC1, active compounds read low 0.962 | locus YBR135W, strain CKS1, active compounds read low 0.954 | locus YBR136W, strain MEC1, active compounds read low 0.986 | locus YBR160W, strain CDC28, active compounds read low 0.96 | locus YDL017W, strain CDC7, active compounds read low 0.971 | locus YDL028C, strain MPS1, active compounds read low 0.964 | locus YDL108W, strain KIN28, active compounds read low 0.97 | locus YDR052C, strain DBF4, active compounds read low 0.969 | locus YDR226W, strain ADK1, active compounds read low 0.962 | locus YFR003C, strain YPI1, active compounds read low 0.974 | locus YFR028C, strain CDC14, active compounds read low 0.973 | locus YIL147C, strain SLN1, active compounds read low 0.969 | locus YJR016C, strain ILV3, active compounds read low 0.939 | locus YKL193C, strain SDS22, active compounds read low 0.927 | locus YMR001C, strain CDC5, active compounds read low 0.95 | locus YNL006W, strain LST8, active compounds read low 0.945 | locus YNL161W, strain CBK1, active compounds read low 0.941 | locus YNL222W, strain SSU72, active compounds read low 0.934 | locus YOR329C, strain SCD5, active compounds read low 0.972 | locus YPL209C, strain IPL1, active compounds read low 0.965 | locus YPR025C, strain CCL1, active compounds read low 0.954
